The results in this text go back to PubChem BioAssay (EPA / NIEHS).

Active and inactive are the calls of the source. How the source made its calls: active means hit-call score of the fitted dose curve at least 0.9, where 1 is the maximum; inactive means score below 0.9.

Read-out in one test: Monokine induced gamma interferon (MIG), CXCL9 (gene 4283)
In words: BSK_SAg_MIG: BioMAP Diversity Plus: SAg Assay for Monokine induced gamma interferon (MIG) Biomarker Activity (AID 2283092). To be noted: primary human HUVEC with PBMC; actives raise or lower the signal. In a few lines: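 ELISA readout of MIG/CXCL9; primary human umbilical vein endothelial cells co-cultured with peripheral blood mononuclear cells; 24 h post-dose; gain/loss fit vs DMSO baseline.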
On to `CC(C)c1cccc(C(C)C)c1NC(=O)NS(=O)(=O)c1cc(C(C)(C)O)co1`, for which the result was inactive.
On the same count and under the same terms, under `CCCCCCCC(=O)OC` stands “inactive”.
The same measure, in the same setting: under `Nc1nc(Cl)nc2c1ncn2[C@H]1C[C@H](O)[C@@H](CO)O1` stands “inactive”; under `CCCCCCC(CCCCCCCCCCC(=O)OCC(COC(C)=O)OC(C)=O)OC(C)=O` (configuration not stated), “inactive”; under `c1ccc2occc2c1`, “inactive”.
For `CCCCc1nc2cccnc2n1Cc1ccc(-c2ccccc2-c2nnn[nH]2)cc1`, the result was inactive.

Read-out in another test: not listed separately
In words: BSK_SAg_PBMCCytotoxicity: PBMC Cytotoxicity Assessment in the BioMAP Diversity Plus: SAg Assay (AID 2283093).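 Further: PBMC viability measured as Alamar Blue reduction fluorescence at 546/580 nm; fitted both ways against DMSO so a hit may be loss or gain of signal.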 To be noted: primary human HUVEC with PBMC. In a few lines:
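HUVEC/PBMC co-culture; PBMC exposed to chemical 1 h before SEB and TSST-1 activation (20 ng/mL each), incubated 90 h, then Alamar Blue 6 h, fluorescence 546/580 nm. Bidirectional fit versus DMSO baseline.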
`O=C(O)c1cccnc1`: the result was inactive.
Same read-out and setting: under `CCc1cc(C2=C(C(=O)O)N(c3ccccc3C(F)(F)F)S(=O)(=O)c3ccccc32)cc2c1OCO2` stands “inactive”; under `Cc1cn([C@H]2C=C[C@@H](CO)O2)c(=O)[nH]c1=O`, “inactive”.
On the same count and under the same terms, in the case of `CCCCC(CC)COC(=O)CCCCCCCC(=O)OCC(CC)CCCC` (configuration not stated) it was “inactive”.
The same measure, in the same setting: in the case of `CC(N)=O` it was “inactive”.
Regarding `O=C1OC(c2ccc(O)cc2)(c2ccc(O)cc2)c2ccccc21`, the result was inactive.
The same measure, in the same setting: under `Cc1cc(SC2=C(O)C[C@@](CCc3ccc(N)cc3)(C(C)C)OC2=O)c(C(C)(C)C)cc1CO` stands “inactive”.
For `Oc1ccccc1O`, the outcome was inactive.
Regarding `CCCCOC(=O)CCCCC(=O)OCCCC`, the outcome was inactive.
`O=NO`: the outcome was inactive.
Still for that read-out and setting: under `Cn1cnc2c1c(=O)[nH]c(=O)n2C` stands “inactive”; under `O=C(O)c1[nH]n(-c2ccc(S(=O)(=O)O)cc2)c(=O)c1N=Nc1ccc(S(=O)(=O)O)cc1`, “inactive”.
Still for that read-out and setting: in the case of `C=CCc1ccc(OC)c(OC)c1` it was “inactive”.
In the case of `CCOCCOCCO`, the result was inactive.
Take `CC(C)c1cccc(C(C)C)c1NC(=O)NS(=O)(=O)c1cc(C(C)(C)O)co1`: the result was inactive.
The same measure, in the same setting: under `CCCCCCC(CCCCCCCCCCC(=O)OCC(COC(C)=O)OC(C)=O)OC(C)=O` (configuration not stated) stands “inactive”.
